# Sampled rows, rich in hits. Any-hit rate of the full collection: about 12%.
# PLK1 PBD block – blocks phosphopeptide binding to human PLK1 polo-box domain; AID 720504; Potency, µM, for inactives: max response, negative = inhibition, actives largely listed as inhibitors; 360,000 tested, 2.8% active; Plk1 PBD binding of FITC phosphopeptide, fluorescence polarization; note: series mostly up to about 57 µM; % is set by controls: 0 for no effect and ±100 for the full control effect; nearly all actives have a fitted effect of over 65% in size
# Target sequence (P53350 whole entry, looked up, the tested form may be a part): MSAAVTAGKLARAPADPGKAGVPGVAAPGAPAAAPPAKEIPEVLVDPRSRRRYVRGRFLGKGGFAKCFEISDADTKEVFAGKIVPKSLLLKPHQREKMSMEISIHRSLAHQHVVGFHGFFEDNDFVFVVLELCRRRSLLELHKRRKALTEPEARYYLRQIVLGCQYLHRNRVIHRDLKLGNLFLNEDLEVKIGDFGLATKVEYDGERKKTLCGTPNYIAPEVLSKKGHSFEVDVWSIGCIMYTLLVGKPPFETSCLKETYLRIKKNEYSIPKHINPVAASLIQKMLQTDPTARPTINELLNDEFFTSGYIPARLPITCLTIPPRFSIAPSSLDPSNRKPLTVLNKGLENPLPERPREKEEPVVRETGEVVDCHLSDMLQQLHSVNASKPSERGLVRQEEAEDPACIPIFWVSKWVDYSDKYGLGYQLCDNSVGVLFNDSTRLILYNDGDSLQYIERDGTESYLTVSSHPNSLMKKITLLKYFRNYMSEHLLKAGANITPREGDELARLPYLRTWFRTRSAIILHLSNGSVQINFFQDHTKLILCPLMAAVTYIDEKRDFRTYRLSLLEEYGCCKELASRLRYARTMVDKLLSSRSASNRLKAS
# Sfp inh – blocks B. subtilis Sfp PPTase activity; Biochemical Sfp PPTase activity, qHTS; AID 1490; Potency, µM, for the others: largest response in the series, negative = inhibition, hits mostly inhibitors; 310,000 tested, 3.5% active; Q9F4F7;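 note: the enzyme is Sfp with the accession as filed and its product quenches rhodamine fluorescence; 0% = enzyme reaction without inhibitor and -100% = no enzyme wells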
#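 Fluorescence-quenching assay with 15 nM Sfp, 5 uM rhodamine-CoA and 12.5 uM BHQ-2-labelled ybbR peptide in pH 7.6 Hepes/MgCl2 buffer. Enzyme was pre-incubated with compound for 15 min at room temperature. Rate was taken from the 30-min fluorescence change (525/598 nm).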
# HP1b chromo inh – inhibitors of HP1-beta chromodomain binding to methylated histone tails; P83916; AlphaScreen HP1-beta / biotin-H3K9me3 peptide binding; Potency, µM (highest dose often 114 µM), inactives show at the top dose activity change, negative = inhibition, usual class: inhibitors; 390,000 tested, 0.56% active; AID 540317; note: nearly all actives have a fitted effect of over 70% in size
#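 AlphaScreen: HP1-beta (50 nM) preformed 30 min with biotin-H3(1-18)K9me3 peptide (50 nM) in PBS pH 7.4, 0.01% Tween-20. Compound added for 30 min at RT, then streptavidin donor/nickel chelate acceptor beads (10 ug/mL) for 30 min.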
# JMJD2A Tudor inh – blocks the human JMJD2A Tudor domain | O75164 | AlphaScreen JMJD2A-Tudor / H3K4me3 peptide binding | Potency, µM (titrated, usually from 114 µM), without a hit: top-dose activity change, negative = inhibition, most hits filed as inhibitors | 390,000 tested, 4.4% active | AID 504339; note: % is set by controls: 0 for no effect and ±100 for the full control effect; nearly all actives have a fitted effect of over 50% in size
# G9a inh – inhibitors of human histone lysine methyltransferase G9a; Potency, µM (top dose mostly 102 µM), for the others: at the highest dose activity, negative = inhibition, actives largely listed as inhibitors; G9a H3K9 monomethylation, AlphaScreen, 2 h; 350,000 tested, 8.8% active; note: % is set by controls: 0 for no effect and ±100 for the full control effect; nearly all actives have a fitted effect of over 75% in size
#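 Enzyme 20 nM + cpd, 15 min RT; add b-H3K9 pep 500 nM / SAM 20 uM; 2 h RT; anti-H3K9me1 Ab 0.5 ug/mL + SA donor / anti-rabbit acceptor beads 20 ug/mL each, 10 min; AlphaScreen read.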
# BAZ2B block – BAZ2B (human) inhibition | Q9UIF8 | AlphaScreen BAZ2B-H3K14Ac peptide displacement | Potency, µM (doses to about 114 µM), without a hit: at the top dose activity change, negative = inhibition, usual class: inhibitors | 360,000 tested, 4.4% active | AID 504333; note: % is set by controls: 0 for no effect and ±100 for the full control effect; nearly all actives have a fitted effect of over 60% in size
#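 BAZ2B (50 nM) with biotin-H3(5-23)K14Ac peptide (50 nM) in PBS pH 7.4, 0.01% Tween-20, preformed 30 min, then compound 30 min at room temperature; top concentration 110uM. AlphaScreen streptavidin donor/nickel chelate acceptor beads (10 ug/mL final), 20 min dark, signal read.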
# * hit, by the source's call; ? = inconclusive; · = not tested or not shown; [ ] = dose if it differs, or a comment. Calls come from the whole dose curve; as a rule, active = well fitted curve in the direction sought with a large enough effect; inconclusive = small, poorly fitted or top-dose-only effect, or another doubt; inactive = no such curve, though single readings can be large; an effect the other way counts as inactive or inconclusive. Potency is the fitted concentration of half-maximal effect.
SMILES,PLK1 PBD block,Sfp inh,HP1b chromo inh,JMJD2A Tudor inh,G9a inh,BAZ2B block
COCCCNCCOCCOc1ccc(Cl)cc1C(C)(C)C,-2%,-21%,-34%,20µM*,8.9µM*,?
Cc1ccc([N+](=O)[O-])cc1NC(=S)NC(=O)C(C)(C)C,-23%,10%,-10%,-24%,-50%,?
O=C(NCc1ccco1)C1CCCN1C(=O)Nc1cccc(Cl)c1 (stereo unspecified),3%,14%,34%,-6%,-11%,-16%
C/C=C(\C)CN1CCN(c2ccccc2)CC1,4%,10%,8%,-16%,50µM*,?
CC(C)(C)c1ccc(CNC(=O)C2CCCN2C(=O)Nc2ccccc2)cc1 (stereo unspecified),-6%,0%,-12%,-20%,5%,10%
CS(=O)(=O)Nc1cccc(C2=NN(S(=O)(=O)c3ccccc3)C(c3ccco3)C2)c1 (stereo unspecified),30µM*,56µM*,?,?,50µM*,-21%
Cc1cc(C)n2ncnc2n1,-5%,0%,27%,-3%,50µM*,?
Cc1ccc(OCc2nc(-c3ccccc3)no2)cc1,12µM*,1%,83%,-3%[11.4 µM],440%,125%
CSc1nc(O)c(C(c2ccc(OC(C)C)cc2)c2c(O)nc(SC)[nH]c2=O)c(=O)[nH]1,11µM*,·,3%,?,·,·
CSc1nc(NCCOCCO)c2sc3nc(-c4ccco4)c4c(c3c2n1)CCC4,-6%,35µM*,15%,-22%,16µM*,45µM*
CNC(=O)CC1C(=O)N(c2ccc(OC)cc2)C(=S)N1NC(=O)c1cccc(F)c1 (stereo unspecified),-24%,15%,25%,-8%,13%,3%
O=[N+]([O-])c1cc(C(F)(F)F)cc([N+](=O)[O-])c1NCCNC(=S)Nc1ccc(Cl)c(Cl)c1,4%,-5%,-31%,32µM*,·,25µM*
CC(C)(C)OC(=O)N1Cc2ccccc2C[C@H]1C(=O)O,-27%,10%,2%,-4%[11.4 µM],56µM*,?
O=C(Nc1nc(-c2ccccc2)cs1)c1cccc([N+](=O)[O-])c1C(=O)O,-15%,6%,34%,-21%,50µM*,2%
O=C(OCc1ccccc1)N1CCC2CC1c1ccc(/C=C/CCCCl)cc12 (stereo unspecified),-13%,·,·,·,·,·
CCc1cc(C(c2ccncc2)N2CCN(C)CC2)c(NC(=O)c2ccccc2)s1 (stereo unspecified),-13%,-17%,16%,-35%,40µM*,?
O=C(CCCc1nc2ccccc2s1)NC1CCOC1=O (stereo unspecified),10%,15%,30%,-5%,27%,-2%
Cc1cc(C)cc(C(=O)N2CCN(Cc3ccc4c(c3)OCO4)CC2)c1,-2%,-1%,18%,-17%,?,-2%
O=C(Cc1csc(-c2cccc(Cl)c2)n1)Nc1cccc(S(=O)(=O)NC2=NCCC2)c1,-2%,·,16%,-24%,14µM*,0%
CCC(C)N(C(=O)COC(=O)CSc1ccc(C)c(C)c1)C1CCS(=O)(=O)C1 (stereo unspecified),-2%,·,36%,1%,6%[12.7 µM],6%
CCc1ccccc1OCCCCN1CCCCC1,1%,-1%,?,1.8µM*,40µM*,?
O=[N+]([O-])c1cc(S(=O)(=O)N2CCCCCC2)ccc1F,15µM*,-2%,-3%,-22%,-6%[59 µM],-22%
COc1ccc2nc(N)sc2c1,-1%,17%,25%,-8%,10%[12.7 µM],-1%
Cc1ccccc1C(=O)Nc1ccc(S(=O)(=O)N2CCC(c3nc4ccccc4s3)CC2)cc1,·,·,4%,-17%,-34%[59 µM],2%
CC(=O)Nc1ccc(S(=O)(=O)Nc2ccc(Nc3ccccc3)cc2)cc1,-9%,-2%,?,?,40µM*,-37%
SMILES,PLK1 PBD block,Sfp inh,HP1b chromo inh,JMJD2A Tudor inh,G9a inh,BAZ2B block
CC(C)CCC(O)(CCC(C)C)C(=O)NN1CCCCC1,6%,4%,32%,-7%,12%[59 µM],?
COc1ccc2ccccc2c1CN1CCSCC1,6%,?,?,45µM*,·,56µM*
O=S(=O)(c1ccccc1)c1nc(-c2ccccc2Cl)oc1N1CCCCCC1,·,·,-1%,-29%,?,-35%
Cc1ccc(C(=O)CSc2cc(C)nc(SCC(=O)c3ccccc3)n2)cc1,-2%,6%,56%,22%,33%[12.7 µM],-4%
CN(C)CCSc1nc(N)c2c3c(sc2n1)CN(C)CC3,-25%,12%,10%,-14%,45µM*,-7%
CC(=O)N/C(=C\c1ccccc1)C(=O)OC(C)C(=O)c1ccccc1 (stereo unspecified),0%,·,17%,-1%,-31%,0%
Cc1ccnc(NS(=O)(=O)Cc2ccccc2)c1,-5%,12%,54%,-17%,?,0%
Cc1cccc(N(Cc2ccccc2)C(=O)CN2C(=O)NC3(CCCC3)C2=O)c1,-16%,·,15%,-20%,-4%[12.7 µM],7%
CCN1CCN(C(c2cccc(F)c2)c2c(O)cc(C)n(Cc3ccco3)c2=O)CC1 (stereo unspecified),·,·,18%[57 µM],-35%,?,-14%
COc1cccc(CN2CCNC(=O)C2CC(=O)NC2Cc3ccccc3C2)c1 (stereo unspecified),-13%,7%,40%,-11%,45µM*,?
CCCC1=C(C(=O)OCC)C(c2cccnc2)n2nc(C)nc2N1 (stereo unspecified),-4%,14%,6%,-9%,15%,-14%
CCn1c(-c2cc(Cl)ccc2OC)n[nH]c1=S,-7%,-5%,20%,7.1µM*,5.6µM*,0%

# Screens: PubChem, National Center for Advancing Translational Sciences (NCATS)
